Structures are written as SMILES. Records with an inconclusive call do not appear. Activity calls are given as the source filed them. Calls come from the whole dose curve; as a rule, active = well fitted inhibition curve with a large enough effect; inconclusive = small, poorly fitted or top-dose-only effect; inactive = flat fitted curve, though single readings scatter.
% is set by controls: 0 for no effect and ±100 for the full control effect; potency is the fitted concentration of half-maximal effect.

This assay in a line: qHTS to identify inhibitors of the type 1 interferon - major histocompatibility complex class I in skeletal muscle: primary screen against the NCATS LOPAC collection (AID 1347405).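 Note: lytic HiBiT luminescence reporting HLA-B protein level.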 Particulars: iHSKM muscle cells, IFN-b-induced MHC-I HiBiT luminescence, 24 h; series mostly up to 45.9 µM; activity change, negative = inhibition: at the top concentration. The text has this:
Assay Submitter (PI): Travis B. Kinder Ph.D. & James Inglese Ph.D.
Assay Development and Screening Technology Laboratory (ADST)
National Center for Advancing Translational Sciences (NCATS), Rockville, MD
National Institute of Health (NIH), Bethesda, Maryland
Idiopathic inflammatory myopathies, collectively referred to as myositis, are a group of rare autoimmune diseases characterized by skeletal muscle inflammation, weakness, and usually accompanied by systemic pathologies of the skin, lungs, or vasculature. Current immunosuppressive therapies and glucocorticoids are often not curative and are accompanied by harsh side effects, especially in children with juvenile myositis. We initiated a drug repurposing and development program to identify more targeted, less toxic therapeutics to treat myositis. Although its cause is not known, muscle from a subset of patients have an abundance of the inflammatory type 1 interferon (IFN) and a down-stream product major histocompatibility complex class I (MHC class I), which are both thought to contribute to damage and weakness. We conducted quantitative high throughput screening on 6,576 compounds (4,679 unique) through a series of cell-based assays to identify those that inhibit the IFN-stimulated expression of MHC class I in muscle precursor cells (myoblasts). The compound identification and evaluation strategy utilized a primary screen with reporter-tagged MHC class I in genome-engineered myoblasts, ATP content counter screen for viability, HLA-ABC immunofluorescence secondary screen, and HLA-B RT-qPCR tertiary screen.
The primary screen utilized CRISPR/Cas9 genome-engineering of immortalized human myoblasts, C25cl48, where a pro-luminescent reporter HiBit was fused to the C-terminus of endogenous MHC class I allele HLA-B*08:01 (HLA-B HiBit myoblasts). HiBit is an 11 amino acid fragment of NanoLuc luminescent reporter (Promega Corporation), and when complexed to the larger LgBit fragment, the reconstituted enzyme produces light in the presence of furimazine substrate (Schwinn et al., 2018). Briefly, HLA-B HiBit myoblasts were plated into 1536-well plates, treated with 4.0 ng/ml human IFN-beta and 1,280 compounds from the Library of Pharmacologically Active Compounds 1280 library (LOPAC1280, Sigma Aldrich) in a 7-point, 1:4.3 titration with a high final concentration of 46 uM. After 24 hrs of treatment, cells were assayed by Nano-Glo HiBiT Lytic Detection System (Promega) and luminescence measured by a ViewLux 1430 Ultra HTS (Perkin Elmer).
Schwinn MK, Machleidt T, Zimmerman K, Eggers CT, Dixon AS, Hurst R, Hall MP, Encell LP, Binkowski BF, Wood K V. 2018. CRISPR-Mediated Tagging of Endogenous Proteins with a Luminescent Peptide. ACS Chem Biol 13:467-474. doi:10.1021/acschembio.7b00549
PROTOCOL TABLE (as described by Inglese et al., 2007)
SEQUENCE No. (e.g., 1, 2, 3, etc.); […] (e.g., Cells, Incubation, Reagent, etc.); VALUE; DESCRIPTION
1a; Cells; 5 uL; Use a Multidrop Combi (Thermo Scientific) to seed 350 cells/well into nine Greiner 1536 well white/solid bottom, high base, TC plates in 5 ul/well of iHSKM growth medium (GM) without dexamethasone into columns 1+2. Add metal lids with gas-exchange holes
1b; Cells; 5 uL; Use a Multidrop Combi (Thermo Scientific) to seed 350 cells/well into nine Greiner 1536 well white/solid bottom, high base, TC plates in 5 ul/well of iHSKM GM without dexamethasone + 4 ng/ml IFN-b into columns 3 - 48. Add metal lids with gas-exchange holes
2; Incubate; 1 hr; Incubate at 37 C, 5% CO2, 95% RH
3; Compounds; 23 nl; Use Pin Tool (Wako) to transfer DMSO control, ruxolitinib IFN-b inhibitor control [High Concentration = 80 uM final, 16-pt, 1:2 in duplicate], and library compounds in DMSO
4; Incubate; 24 hrs; Incubate at 37 C, 5% CO2, 95% RH
5; Dispense; 2.5 ul; Use BioRAPTR FRD (Beckman Coulter) to add HiBit lytic reagent
6; Incubate; 10 min; Incubate in the dark at ambient temperature for lysis
[…]
Turning to `C[C@H](NC(CCc1ccccc1)C(=O)O)C(=O)N1CCC[C@H]1C(=O)O` (stereo not given in full), the “activity change, negative = inhibition” value is 12% (inactive).
Still for that read-out and setting: in the case of `CC(CN(C)C)CN1c2ccccc2CCc2ccccc21` (stereo not given) it was -14.2% (inactive).
Regarding `CCN(CC)C(C)CN1c2ccccc2Sc2ccccc21` (stereo not given), the “activity change, negative = inhibition” value was 2.19% (inactive).
In the case of `CC1=C(CC(=O)O)c2cc(F)ccc2/C1=C\c1ccc(S(C)(=O)=O)cc1`, the “activity change, negative = inhibition” value is -6.59% (inactive).
Same read-out and setting: in the case of `C#CCN(C)Cc1ccccc1` it was 0.198% (inactive).
Take `CC(C)NC[C@H](O)c1ccc(O)c(O)c1`: the Potency result is “inactive”.
Regarding `CC(C)(C)c1onc(OCP(=O)(O)O)c1CC(N)C(=O)O` (stereo not given), the “activity change, negative = inhibition” value was -13.6% (inactive).
On to `Cc1cc(N)c2ccccc2[n+]1CCCCCCCCCC[n+]1c(C)cc(N)c2ccccc21`, for which the “activity change, negative = inhibition” value is -24.8% (inactive).
On to `CC(C)C(=O)c1c(C(C)C)nn2ccccc12`, for which the “activity change, negative = inhibition” value was -17.6% (inactive).
Take `NC(N)=NCCC[C@H](N)C(=O)O`: the “activity change, negative = inhibition” value was 9.17% (inactive).
Regarding `C[C@H]1O[C@@H](n2cc(F)c(=O)[nH]c2=O)[C@H](O)[C@@H]1O`, the “activity change, negative = inhibition” value is -2.96% (inactive).
As for `CCCn1cnc2c1c(=O)n(CCCCC(C)=O)c(=O)n2C`, the “activity change, negative = inhibition” value was 6.32% (inactive).
Regarding `CNCC(O)c1ccc(O)c(O)c1` (stereo not given), the “activity change, negative = inhibition” value is -1.58% (inactive).
For the compound `CC1=C(/C=C/C(C)=C/C=C/C(C)=C/C(=O)O)C(C)(C)CCC1`, the “activity change, negative = inhibition” value was -9.18% (inactive).
The same measure, in the same setting: in the case of `C[C@]12CC[C@@H]3c4ccc(O)cc4CC[C@H]3[C@@H]1CCC2=O` it was -5.82% (inactive); in that of `CN(C)CCC=C1c2ccccc2CCc2ccccc21`, 0.959% (inactive).
For the compound `CC[C@H]1CN2CCc3cc(OC)c(OC)cc3[C@@H]2C[C@@H]1C[C@H]1NCCc2cc(OC)c(OC)cc21`, the Potency is 0.282 µM (active).
In the case of `CC(=O)c1ccc2c(c1)N(CCCN(C)C)c1ccccc1S2`, the “activity change, negative = inhibition” value was -25.6% (inactive).
As for `CCN(CC)CCNC(=O)c1c(C)[nH]c(/C=C2\C(=O)Nc3ccc(F)cc32)c1C`, the Potency was 10 µM (active).
`COc1ccc(Cl)cc1C(=O)NCCc1ccc(S(=O)(=O)NC(=O)NC2CCCCC2)cc1`: the “activity change, negative = inhibition” value was -16.8% (inactive).
For `C[C@]12C[C@H](O)[C@H]3[C@@H](CCC4=CC(=O)CC[C@@]43C)[C@@H]1CC[C@@H]2C(=O)CO`, the “activity change, negative = inhibition” value is -22.6% (inactive).
With `CC(C)c1c(C(=O)Nc2ccccc2)c(-c2ccccc2)c(-c2ccc(F)cc2)n1CC[C@@H](O)C[C@@H](O)CC(=O)O`, the “activity change, negative = inhibition” value is -10.9% (inactive).
Consider `CCN(CC)CCOC(=O)C1(C2CCCCC2)CCCCC1`, for which the “activity change, negative = inhibition” value is -22.4% (inactive).
Take `CC(C)(C)[C@]1(O)CCN2C[C@H]3c4ccccc4CCc4cccc(c43)[C@@H]2C1`: the Potency entry is “inactive”.
`C=Cc1c(C)c2cc3[nH]c(cc4nc(cc5nc(cc1[nH]2)C(C)=C5CCC(=O)O)C(CCC(=O)O)=C4C)c(C)c3C=C`: the “activity change, negative = inhibition” value was -13.1% (inactive).
The same measure, in the same setting: in the case of `CCCCN(CCCC)CC(O)c1cc(Cl)cc2c1-c1ccc(Cl)cc1/C2=C/c1ccc(Cl)cc1` (stereo not given) it was -15.5% (inactive); in that of `CNCCCC1c2ccccc2C=Cc2ccccc21`, -15.8% (inactive); in that of `CCCCc1ncc(/C=C(\Cc2cccs2)C(=O)O)n1Cc1ccc(C(=O)O)cc1`, -5.65% (inactive).
Consider `CC(=O)OCC(=O)[C@@]1(O)CC[C@H]2[C@@H]3CCC4=CC(=O)CC[C@]4(C)[C@H]3C(=O)C[C@@]21C`, for which the “activity change, negative = inhibition” value was 1.57% (inactive).
`CC(C(O)c1ccc(O)cc1)N1CCC(Cc2ccccc2)CC1` (stereo not given): the “activity change, negative = inhibition” value was -11.4% (inactive).
With `COCCOC(=O)C1=C(C)NC(C)=C(C(=O)OC/C=C/c2ccccc2)C1c1cccc([N+](=O)[O-])c1` (stereo not given), the Potency was 22.4 µM (active).
Consider `CN1CCC[C@@H]1Cc1c[nH]c2ccc(CCS(=O)(=O)c3ccccc3)cc12`, for which the “activity change, negative = inhibition” value is -17.4% (inactive).
`N=c1c[n+](N2CCOCC2)[n-]o1`: the “activity change, negative = inhibition” value was -5.44% (inactive).
For the compound `NC(=O)c1ncn([C@@H]2O[C@H](CO)[C@@H](O)[C@H]2O)n1`, the “activity change, negative = inhibition” value was -6.49% (inactive).
Consider `CC(CN1c2ccccc2Sc2ccccc21)N(C)C` (stereo not given), for which the “activity change, negative = inhibition” value was -11.2% (inactive).
Turning to `CN(C)CC[C@@H](c1ccc(Cl)cc1)c1ccccn1`, the “activity change, negative = inhibition” value was 0.0961% (inactive).
On the same count and under the same terms, in the case of `CNC(=O)Oc1ccc2c(c1)[C@]1(C)CCN(C)[C@@H]1N2C` it was -2.6% (inactive); in that of `Nc1ncnc2c1ncn2[C@@H]1O[C@H](CO)[C@@H](O)[C@H]1O`, 1.62% (inactive).
In the case of `C[C@](N)(Cc1ccc(O)cc1)C(=O)O`, the “activity change, negative = inhibition” value was 0.272% (inactive).
The same measure, in the same setting: in the case of `O=C1N=C(O)CN1/N=C/c1ccc(-c2ccc([N+](=O)[O-])cc2)o1` it was -0.433% (inactive).
